The values below come from paper PMC9911399, “Two distinct binding modes provide the RNA-binding protein RbFox with extraordinary sequence specificity”.

First the molecules themselves.
T1: RBFOX1 RRM RbFoxmut (Fox-RRM*) (Homo sapiens, UniProt Q9NWB1 109-208, R118D;E147R;N151S;E152T)
T1 sequence: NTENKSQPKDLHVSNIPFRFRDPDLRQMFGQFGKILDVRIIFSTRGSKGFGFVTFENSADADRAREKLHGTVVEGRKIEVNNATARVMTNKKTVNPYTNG

B1: GACUAAG (DNA:RNA)
RNA: GGGAGACCGGAAUUCAGAUUGUCCGACUAAGUUAAAUCCCGUCGUAGCCACCA
DNA 1: CAATCTGAATTCCGGTCTCCC
DNA 2: TGGTGGCTACGACGGGATT
B2: CAUAAUU (DNA:RNA)
RNA: B1 RNA with G25C, C27U, U28A, A30U, G31U
DNA 1: CAATCTGAATTCCGGTCTCCC
DNA 2: TGGTGGCTACGACGGGATT
B3: AUCUAGU (DNA:RNA)
RNA: B1 RNA with G25A, A26U, A30G, G31U
DNA 1: CAATCTGAATTCCGGTCTCCC
DNA 2: TGGTGGCTACGACGGGATT
B4: UCGACUC (DNA:RNA)
RNA: GGGAGACCGGAAUUCAGAUUGUCCUCGACUCUUAAAUCCCGUCGUAGCCACCA
DNA 1: CAATCTGAATTCCGGTCTCCC
DNA 2: TGGTGGCTACGACGGGATT
B5: UACACUA (DNA:RNA)
RNA: B4 RNA with C26A, G27C, C31A
DNA 1: CAATCTGAATTCCGGTCTCCC
DNA 2: TGGTGGCTACGACGGGATT
B6: UCCUGAU (DNA:RNA)
RNA: B1 RNA with G25U, A26C, A29G, G31U
DNA 1: CAATCTGAATTCCGGTCTCCC
DNA 2: TGGTGGCTACGACGGGATT
B7: ACCUCGU (DNA:RNA)
RNA: B1 RNA with G25A, A26C, A29C, A30G, G31U
DNA 1: CAATCTGAATTCCGGTCTCCC
DNA 2: TGGTGGCTACGACGGGATT
B8: GAGUAGC (DNA:RNA)
RNA: B1 RNA with C27G, A30G, G31C
DNA 1: CAATCTGAATTCCGGTCTCCC
DNA 2: TGGTGGCTACGACGGGATT
B9: AGAUUGA (DNA:RNA)
RNA: B1 RNA with G25A, A26G, C27A, A29U, A30G, G31A
DNA 1: CAATCTGAATTCCGGTCTCCC
DNA 2: TGGTGGCTACGACGGGATT
B10: AGAAUGA (DNA:RNA)
RNA: B4 RNA with U25A, C26G, G27A, C29U, U30G, C31A
DNA 1: CAATCTGAATTCCGGTCTCCC
DNA 2: TGGTGGCTACGACGGGATT
B11: CGAUGAC (DNA:RNA)
RNA: B1 RNA with G25C, A26G, C27A, A29G, G31C
DNA 1: CAATCTGAATTCCGGTCTCCC
DNA 2: TGGTGGCTACGACGGGATT
B12: GAAUGAC (DNA:RNA)
RNA: B1 RNA with C27A, A29G, G31C
DNA 1: CAATCTGAATTCCGGTCTCCC
DNA 2: TGGTGGCTACGACGGGATT
B13: ACCAGAA (DNA:RNA)
RNA: B1 RNA with G25A, A26C, U28A, A29G, G31A
DNA 1: CAATCTGAATTCCGGTCTCCC
DNA 2: TGGTGGCTACGACGGGATT
B14: GAUUGAC (DNA:RNA)
RNA: B1 RNA with C27U, A29G, G31C
DNA 1: CAATCTGAATTCCGGTCTCCC
DNA 2: TGGTGGCTACGACGGGATT
B15: UGAAUAU (DNA:RNA)
RNA: B4 RNA with C26G, G27A, C29U, U30A, C31U
DNA 1: CAATCTGAATTCCGGTCTCCC
DNA 2: TGGTGGCTACGACGGGATT
B16: AGAUUAU (DNA:RNA)
RNA: B1 RNA with G25A, A26G, C27A, A29U, G31U
DNA 1: CAATCTGAATTCCGGTCTCCC
DNA 2: TGGTGGCTACGACGGGATT
B17: AAUCAGU (DNA:RNA)
RNA: B1 RNA with G25A, C27U, U28C, A30G, G31U
DNA 1: CAATCTGAATTCCGGTCTCCC
DNA 2: TGGTGGCTACGACGGGATT
B18: GCAACGU (DNA:RNA)
RNA: B4 RNA with U25G, G27A, U30G, C31U
DNA 1: CAATCTGAATTCCGGTCTCCC
DNA 2: TGGTGGCTACGACGGGATT
B19: UGGCACC (DNA:RNA)
RNA: B4 RNA with C26G, A28C, C29A, U30C
DNA 1: CAATCTGAATTCCGGTCTCCC
DNA 2: TGGTGGCTACGACGGGATT
B20: UGGCAUU (DNA:RNA)
RNA: B4 RNA with C26G, A28C, C29A, C31U
DNA 1: CAATCTGAATTCCGGTCTCCC
DNA 2: TGGTGGCTACGACGGGATT
B21: UGGCAUG (DNA:RNA)
RNA: B4 RNA with C26G, A28C, C29A, C31G
DNA 1: CAATCTGAATTCCGGTCTCCC
DNA 2: TGGTGGCTACGACGGGATT
B22: UGGCAGA (DNA:RNA)
RNA: B4 RNA with C26G, A28C, C29A, U30G, C31A
DNA 1: CAATCTGAATTCCGGTCTCCC
DNA 2: TGGTGGCTACGACGGGATT
B23: UGGCAUA (DNA:RNA)
RNA: B4 RNA with C26G, A28C, C29A, C31A
DNA 1: CAATCTGAATTCCGGTCTCCC
DNA 2: TGGTGGCTACGACGGGATT
B24: UGGCAUC (DNA:RNA)
RNA: B4 RNA with C26G, A28C, C29A
DNA 1: CAATCTGAATTCCGGTCTCCC
DNA 2: TGGTGGCTACGACGGGATT

Changes are numbered by the printed parent chain; changes in the protein carry UniProt numbers. The full ranking holds about 16,000 sequences; the median of “ka relative to ugcaugu” is about 0.096, and the highest 2% start at about 0.35. This is one part of a sample in which the highest values are shown more often than they occur.

For this experiment, the target named is T1, RBFOX1 RRM RbFoxmut (Fox-RRM*). Kind of experiment: EMSA; HiTS-Eq, 1 nM pool, 10 min; buffer printed only for the single-RNA assays: 10 mM Tris pH 7.5, 150 mM NaCl, 3.4 mM EDTA, 0.001% NP-40, 30 C. To be noted: tags: His6 N-terminal (pET28a); label: 5' 32P. The method, boiled down:
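These values rest on relative association constants, computed from read-count changes of each RNA species versus the control reaction and normalised to the cognate motif. Reads came from free RNA recovered by 8% native PAGE after purified RbFox RRM (wild type or mutant) at increasing concentrations was equilibrated for 10 min in 50 µL with 1 nM of a 5′-radiolabelled pool with 7 randomized nucleotides and DNA-annealed flanks.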
Consider B1, for which the binding signal is 0.101 KA relative to UGCAUGU. As for B2, the figure is 0.0899 KA relative to UGCAUGU; as for B3, 0.14 KA relative to UGCAUGU. As for B4, the figure is 0.0668 KA relative to UGCAUGU. Then B5, with 0.0954 KA relative to UGCAUGU. On to B6, for which the binding signal was 0.0975 KA relative to UGCAUGU. Then B7, with 0.106 KA relative to UGCAUGU; and B8, with 0.108 KA relative to UGCAUGU.

With B9, the binding signal was 0.117 KA relative to UGCAUGU. Then B10, with 0.646 KA relative to UGCAUGU; and B11, with 0.141 KA relative to UGCAUGU; and B12, with 0.829 KA relative to UGCAUGU.

Regarding B13, the binding signal is 0.0963 KA relative to UGCAUGU.

Turning to B14, the binding signal is 0.109 KA relative to UGCAUGU. As for B15, the figure is 0.0814 KA relative to UGCAUGU; as for B16, 0.124 KA relative to UGCAUGU; as for B17, 0.0868 KA relative to UGCAUGU. As for B18, the figure is 0.094 KA relative to UGCAUGU; as for B19, 0.113 KA relative to UGCAUGU; as for B20, 0.1 KA relative to UGCAUGU.

In the case of B21, the binding signal is 1.17 KA relative to UGCAUGU. As for B22, the figure is 0.0918 KA relative to UGCAUGU; as for B23, 0.127 KA relative to UGCAUGU.

As for B24, the binding signal is 0.411 KA relative to UGCAUGU.
